Assay outcomes (PubChem BioAssay)
An excerpt weighted towards active compounds, which were near 11% of everything screened.
Vaccinia mCherry = inhibitors of vaccinia virus infection (mCherry reporter signal) | Potency, µM (series often up to 36.5 µM), for inactives: top-dose activity change, negative = inhibition, usual class: inhibitors | actives 0.63% (n = 310,000) | Vaccinia virus mCherry reporter infection, fluorescence; calls by dose curve; tested in A549 cells; also: % is scaled to controls: 0 for no effect and ±100 for the full control effect; nearly all actives have a fitted effect of over 35% in size
Pf growth 96h = inhibits malaria parasite growth, 96 h | P. falciparum luciferase reporter growth, 96 h | Potency, µM (series often up to 28.7 µM), for the others: at the highest dose activity change, negative = inhibition, most hits filed as inhibitors | actives 6.9% (n = 320,000) | AID 504834; also: % is scaled to controls: 0 for no effect and ±100 for the full control effect
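96 h incubation, 37 C, 5% CO2, of luciferase-reporter P. falciparum-infected RBCs (2% hematocrit, 0.05% parasitemia final) with test compounds; endpoint luminescence.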
NS1 inh = blocks influenza NS1 protein function. Potency, µM (doses to about 46.1 µM), for inactives: at the top dose activity, positive = more growth. actives 0.4% (n = 270,000); calls by dose curve; also: actives are rising curves; nearly all actives have a fitted effect of over 50% in size
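S. cerevisiae expressing influenza A NS1, grown in glucose, washed, then diluted 1:100 into pH 6.0 -URA galactose medium with 23 nl compound. Growth recovery read as OD600; NS1-free strain serves as control.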
Vaccinia Venus = vaccinia inhibition (Venus reporter); actives 0.46% (n = 330,000); AID 720580; Vaccinia virus Venus reporter expression, fluorescence; Potency, µM (top dose mostly 36.5 µM), for inactives: at the highest dose activity change, negative = inhibition, actives largely listed as inhibitors; calls by dose curve; tested in A549 cells; also: % is scaled to controls: 0 for no effect and ±100 for the full control effect; nearly all actives have a fitted effect of over 30% in size
Pf growth 48h = inhibits P. falciparum growth in the first generation, 48 h; P. falciparum luciferase growth in erythrocytes, 48 h; Potency, µM (doses to about 28.7 µM), for inactives: at the top dose activity change, negative = inhibition, hits mostly inhibitors; actives 5.9% (n = 310,000); AID 504832; also: % is scaled to controls: 0 for no effect and ±100 for the full control effect
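In quantitative HTS format, infected erythrocytes bearing luciferase-reporter parasites were treated for a single generation at 37 C. Luminescence after adding detection reagent served as the growth measure.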
HCV inhibitor = HCV inhibition. Huh7.5.1 HCVcc-Cre infection, luciferase reporter, 44 h. Potency, µM (top dose mostly 41.8 µM), inactives show at the top dose activity change, negative = inhibition, hits mostly inhibitors. actives 3.4% (n = 340,000); also: % is scaled to controls: 0 for no effect and ±100 for the full control effect
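Antiviral activity was scored by luciferase reporter output from cells infected with HCVcc-Cre (~0.5 moi) in presence of compound, 44 h infection period, cells seeded 1,000/well 4 h prior.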
* = called active by the depositor; i = inactive; ? = inconclusive; . = no result given; ! = not confirmed by another sample; [ ] = dose if it differs, or a comment. Unless noted, calls follow the shape of the dose curve; as a rule, active = well fitted inhibition curve with a large enough effect; inconclusive = small, poorly fitted or top-dose-only effect, or another doubt; inactive = no such curve, though single readings can be large or run the other way. Potency is read from the fitted curve at half-maximal effect.

SMILES | Vaccinia mCherry | Pf growth 96h | NS1 inh | Vaccinia Venus | Pf growth 48h | HCV inhibitor
COc1ccc(S(=O)(=O)Nc2ccc3ccccc3c2)cc1C | . | -20% | -140% | . | . | 11µM*
COc1ccc(S(=O)(=O)N2CCC(Cc3ccccc3)CC2)cc1NC(C)=O | . | 4.7µM* | 9% | . | 34% | ?
Cc1ccc(OCCNc2cc(N3CCN(CCO)CC3)ccc2[N+](=O)[O-])cc1C | ? | -20% | 0% | ? | ? | 10µM*
CNC(=S)N/N=C/c1cn(Cc2c(F)cccc2Cl)c2ccccc12 | ? | ? | 20% | -18% | ? | 26%
CCCCCCCn1c2c(c(=N)c3c1CCC3)CCCC2 | ? | 6% | -38% | ? | 0.29µM* | 4.5µM*
CC[C@H](C)[C@H](NC(=O)OCc1ccccc1)C(=O)OCC(=O)N1CCN(c2ccc(OC)cc2)CC1 | . | . | . | . | . | 13µM*
CC(C)(C)C(=O)Nc1ccc2nc(SCc3ccccc3)sc2c1 | -29% | . | . | -22% | . | .
O=C1NC(=O)C2(CCCCC2)N1 | -4% | . | . | -12% | . | ?
Clc1nccc(N2CCN(c3ccccc3Cl)CC2)n1 | -14% | . | . | ? | . | 7%
COC1CCN(C(=O)c2ccc(OC3CCN(CCc4ccccc4)CC3)cc2)CC1 | 5% | ? | 6% | -2% | -16% | -4%
CCCn1cc2c3c(cccc31)C1CC(C)CN(C)C1C2 (stereo not given) | . | 12µM* | -3% | . | ? | .
O=C(Nc1cccnc1)C1CC(c2ccc(Cl)c(Cl)c2)=NO1 (stereo not given) | i | 20% | -2% | -16% | -9% | -6%
COc1ccc(-c2nc(C)ncc2-c2ccc(Cl)cc2)c(O)c1 | . | 3.7µM* | -5% | . | 4.7µM* | -20%
CNC(=O)COC(=O)c1c2c(nc3ccccc13)CCC2 | . | ? | -1% | . | 13µM* | 5%
C=CCNc1cc(C(F)(F)F)nc(-c2ccccn2)n1 | . | 4.1µM* | 12% | . | 6.6µM* | -3%
O=C(CN1CCC(C(=O)c2ccc(F)cc2)CC1)NCc1ccccc1F | ? | 6.6µM* | 8% | -18% | -25% | 11µM*
Cc1ccc(NC(=O)c2sc3nc(N4CCOCC4)c4c(c3c2N)CC(C)(C)OC4)cc1 | . | 69% | -5% | . | ? | -16%
Cc1csc(=O)n1CC(=O)OCC(=O)NCc1ccc(Cl)cc1Cl | -5% | 15% | . | -2% | -19% | 15%
O=C(CC1Sc2ccccc2NC1=O)Nc1cccc(-c2nnc3n2CCCCC3)c1 (stereo not given) | 2% | 13µM* | -4% | -5% | 9.3µM* | 1%
COc1ccc(CC(=O)NCC(=O)Nc2ccccc2Br)cc1 | -19% | 43% | -8% | -15% | 26% | -1%
Cc1cc2c(C(C)C)c(O)c(O)c(C=O)c2c(O)c1-c1c(C)cc2c(C(C)C)c(O)c(O)c(C=O)c2c1O | 4.5µM* | 5.2µM* | 0.35µM*! | 4µM* | 13µM* | ?
Cc1cccc(NC(=O)N(Cc2cc3cc(C)ccc3[nH]c2=O)CC2COCCO2)c1 (stereo not given) | ? | 16% | -7% | -27% | ? | -15%
CCOc1ccc(-c2nc(N)ncc2Oc2ccc(OC)cc2)c(O)c1 | ? | ? | 0% | -19% | 12µM* | 14µM*
Cc1ccc(C)c(OCCn2c(=O)c3c(ncn3C3CCCC3)n(Cc3ccccc3)c2=O)c1 | . | 2.6µM* | 24% | . | 12µM* | ?
Nc1nc(-c2ccc(Cl)cc2)c(N=Nc2ccc(S(=O)(=O)N3CCOCC3)cc2)s1 | -14% | ? | 8% | -5% | -5% | 11µM*
SMILES | Vaccinia mCherry | Pf growth 96h | NS1 inh | Vaccinia Venus | Pf growth 48h | HCV inhibitor
Nc1nc(N)c(N=Nc2ccc(S(N)(=O)=O)cc2)c(=O)[nH]1 | i | -21% | 2% | -6% | 22% | -25%
COc1ccc(CCN2CCC(Nc3nc4ccccc4n3Cc3ccc(F)cc3)CC2)cc1 | 11µM* | 0.74µM* | -30% | 10µM* | 0.52µM* | 16µM*
CC(C)CCOC(=O)/C(=C/c1ccco1)NC(=O)/C=C/c1ccccc1 | . | 4.1µM* | 4% | . | ? | 12%
C=C(C)COc1ccc2c(C)c(CC(=O)N3C[C@H]4C[C@@H](C3)c3cccc(=O)n3C4)c(=O)oc2c1C | -24% | 12µM* | -1% | -26% | ? | 44%
CC(C)(C)c1ccc(-c2n[nH]c(=S)n2-c2ccccc2)cc1 | -12% | 2.9µM* | 16% | -13% | 310% | -5%
Cc1ccccc1OCC(=O)Nc1ccc2oc(=O)ccc2c1 | -9% | 116% | . | 5% | 32% | -25%
CN1CCN(CCCOc2ccc(-c3ccccc3)cc2)CC1 | -7% | -7% | -12% | -19% | ? | 2.8µM*
CC1CCCCN1C(=O)C(=O)c1cn(CC(=O)N2CCCC2)c2ccccc12 (stereo not given) | -17% | ? | ? | -13% | -13% | 6%
CC(=O)C1=C(C)Nc2ncnn2C1c1cccc(OCc2ccccc2)c1 (stereo not given) | i | 0% | -2% | -16% | 10µM* | 1%
COc1cccc(-c2csc(N3CCN(C(=S)Nc4ccc(Cl)cc4)CC3)n2)c1 | ? | 10µM* | 29% | -27% | ? | 13µM*
Cc1cccc(Nc2cc(C)nc3ccccc23)c1 | -20% | ? | -6% | -18% | -28% | ?
CCN(C(=O)CSc1nc2ccc(Cl)cc2[nH]1)C1CCS(=O)(=O)C1 (stereo not given) | -5% | . | . | -14% | . | 7%
COc1ccc(C(=O)CSc2nc(C)cc(=O)[nH]2)cc1 | -8% | ? | 6% | -10% | -3% | 19%
CCC(C)(C)NC(=O)C(c1ccncc1)N(Cc1cccs1)C(=O)Cn1nnc2ccccc21 (stereo not given) | . | 12µM* | -11% | -21% | ? | 10%
CCOC(=O)c1ccc(NC(=O)CN2Cc3ccccc3C2=O)cc1 | -13% | . | . | -10% | . | .
O=C(O)C1SCCN1S(=O)(=O)c1ccc(N=NN2CCOCC2)cc1 (stereo not given) | 0% | 1.9µM* | -2% | -11% | 21% | 7%
C#C[C@]1(O)CCC2C3C(=O)C=C4C(Cl)=CCC[C@]4(C)C3CC[C@@]21C (stereo not given in full) | ? | . | . | ? | . | 4%
COc1cc(OC)c2c(-c3cccc(-c4sccc4C(C)=O)c3)cc(=O)oc2c1 | ? | . | . | ? | . | 3.2µM*
COC(=O)C1=C(c2ccc(OC(F)(F)F)cc2)C[C@@H]2CC[C@H]1N2C(=O)NC1CC1 | -24% | 5.9µM* | . | -16% | ? | ?
COc1ccc(-n2c(SCC(=O)N3CCc4ccccc43)nc3c([nH]c4ccccc43)c2=O)cc1 | 2% | . | . | 1% | . | .
CCOC(=O)c1ccc(NC(c2ccc(N(C)C)cc2)P(=O)(OC(C)C)OC(C)C)cc1 (stereo not given) | ? | 23% | -13% | -8% | 13µM* | ?
